Source: PubChem BioAssay (NCI)
About 83,000 compounds went through this panel and 20% of them were active in at least one assay; those are over-represented in the sample as a whole.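 Step 1: grow cells in 96-well plates. Step 2: add test compound at a single concentration. Step 3: incubate 48 h. Step 4: record percent growth.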 A number with no mark means an inactive call. Activity calls are given as the source filed them. The calls were made as follows: active = growth percent below 10; inactive = the rest.

Assays:
Assay in all cases: NCI-60 one-dose screen, 48 h (100 = growth as untreated, 0 = no growth, -100 = all killed)
Details in all cases: 10 µM unless noted
HCT-15 colon = system: HCT-15 colon
HT29 colon = system: HT29 colon
SNB-75 CNS = system: SNB-75 CNS
SNB-19 CNS = system: SNB-19 CNS
U251 CNS = system: U251 CNS
PC-3 prostate = system: PC-3 prostate
SK-MEL-5 melanoma = system: SK-MEL-5 melanoma
UACC-62 melanoma = system: UACC-62 melanoma
LOX IMVI melanoma = system: LOX IMVI melanoma
SK-MEL-28 melanoma = system: SK-MEL-28 melanoma

| Structure (SMILES) | growth (HCT-15 colon) | growth (HT29 colon) | growth (SNB-75 CNS) | growth (SNB-19 CNS) | growth (U251 CNS) | growth (PC-3 prostate) | growth (SK-MEL-5 melanoma) | growth (UACC-62 melanoma) | growth (LOX IMVI melanoma) | growth (SK-MEL-28 melanoma) |
| --- | --- | --- | --- | --- | --- | --- | --- | --- | --- | --- |
| N/C(=N\c1nc2ccccc2s1)NC(=O)Nc1ccccc1[N+](=O)[O-] | 5.8% (active) | -31.5% (active) | 19.5% | 21.1% | 7.5% (active) | 29.3% | -21.5% (active) | 12% | 10% | 51% |
| COC(=O)c1c(C(=O)OC)c2c3ccccc3c3ccccc3n2c1C(=O)C(C)(C)C | 46.6% | 71.9% | 83.5% | 96.2% | 85.3% | 35.3% | 46.8% | 50.1% | 81.4% | 92.5% |
| N#CC1=C(c2cccs2)Nc2c(c(-c3ccccc3)nn2-c2ccccc2)C12C(=O)Nc1ccccc12 (stereo unspecified) | 11.9% | 6.67% (active) | 60.5% | 25.4% | 11.6% | 6.98% (active) | 23.9% | 48.5% | 61.6% | 15.2% |
| CCN1C(=O)N(CC)C2NNC(Sc3c(C(=O)O)c4ccccc4n(CC(C)C)c3=O)=NC21 (stereo unspecified) | 7.04% (active) | -8.58% (active) | 34.4% | 17% | 10.7% | 29.9% | 2.31% (active) | 14.7% | 16.5% | 54.4% |
| Fc1ccccc1CNc1nc(SCCN2CCOCC2)nc2c1cnn2CC(Cl)c1ccc(Br)cc1 (stereo unspecified) | -53.3% (active) | -33.6% (active) | 50.1% | 52.6% | 37.8% | 30.3% | -76% (active) | -4.51% (active) | 1.88% (active) | 22% |
| COc1ccc(OC)c(Cn2cc(C#N)c(N)c2C(=O)c2ccc(Br)cc2)c1 | 26.2% | 4.97% (active) | 50.4% | 55.3% | 26.3% | 66% | 26.6% | 29.9% | 49.6% | 54.3% |
| Cc1ccc(C(C(=O)NC2CCCCC2)N(Cc2ccccc2Cl)C(=O)c2ccc(CN3CCOCC3)o2)o1 (stereo unspecified) | 98.3% | 95.4% | 80.2% | 85.6% | 103% | 78.5% | 83.4% | 66.2% | 87% | 114% |
| Cc1nn(-c2ccccc2)c2nc(C)n(C(=O)N/N=C/c3ccccc3)c(=O)c12 | 107% | 106% | 62.3% | 87% | 95.5% | 92.7% | 103% | 92.6% | 96.8% | 105% |
| COc1ccc(Nc2nnc(-c3c[nH]c4ccccc34)o2)cc1 | 69% | 106% | 78.8% | 95.2% | 97.6% | 78.6% | 90.6% | 82.2% | 71.6% | 107% |
| CCc1ccccc1-c1nc(CN[C@@H]2C[C@@H]3C[C@H]([C@H]2C)C3(C)C)c(C)o1 | -71.2% (active) | -73.8% (active) | -68.1% (active) | -81.7% (active) | -61.9% (active) | -54.3% (active) | -94.3% (active) | -88.3% (active) | -94.4% (active) | -80.3% (active) |
| COc1ccc(/C=C/C(=O)c2ccc(OC)c(S(N)(=O)=O)c2)c(C(F)(F)F)c1 | -52% (active) | 6.34% (active) | 37.6% | -28.6% (active) | -64.7% (active) | 11.2% | 18.9% | 30.6% | -93% (active) | 35.5% |
| Cc1[nH]nc2ccc3nc(-c4cnn(CCO)c4)c4c(c3c12)CCCC4 | 23.3% | 31.3% | 31.9% | 74.4% | 57.2% | 40.4% | 31.7% | 34.8% | 25.1% | 75.6% |
| CS(=O)(=O)Nc1cc(-c2ccc3ncnc(N4CCc5cc(F)c(Cl)cc54)c3c2)cnc1Cl | 7.55% (active) | 19.7% | -17.7% (active) | 27% | 17.8% | 12.9% | -72.8% (active) | -43.2% (active) | -29.2% (active) | -0.47% (active) |
| COC(=O)c1cc(C(C)=O)n2c3ccccc3c3ccccc3c12 | 71.3% | 92.6% | -12.2% (active) | 42.9% | 80.6% | 56.5% | 21.9% | 67% | 64.7% | 92.4% |
| COc1ccc(C(=O)C[n+]2cccc3c4ccccc4ccc32)cc1 | 87.5% | 20.4% | 82.1% | 31.4% | 28.2% | 27.5% | -31.4% (active) | 55.7% | 46.1% | 67% |
| Nc1nn2c(-c3cc4ccccc4oc3=O)ccnc2c1N=Nc1ccccc1 | 82.5% | 124% | 40% | 4.86% (active) | 6.17% (active) | 82.5% | 67.6% | 92.7% | 34% | 90.2% |
| N#Cc1cc(-c2ccnc(Nc3ccc(N4CCN(C5COC5)CC4)cc3)n2)ccc1N1CCCC1 | 41.9% | 18.6% | 15.7% | 117% | 75.7% | 64.4% | 62.2% | 87.1% | 40% | 77.2% |
| Clc1ccccc1Nc1nnc(-c2c[nH]c3ccccc23)o1 | 26.1% | 2.07% (active) | 42% | 41% | 7.39% (active) | 32.7% | 9.29% (active) | 15.2% | 15.5% |  |
| CC1=C(C(=O)OCc2ccccc2)C(c2cccc3ccccc23)n2c(nc3ccccc32)N1 (stereo unspecified) | 21.7% | 3.87% (active) | -15.1% (active) | 40.9% | 24.9% | 22.8% | 3.71% (active) | 17.3% | 36.1% | 50.5% |
| O=C1/C(=C/c2cnc(-c3ccccc3)s2)SC(=S)N1Cc1ccc2c(c1)OCO2 | 81.2% | 111% | -30.1% (active) | 16.7% | 42% | 97.9% | 96.9% | 61.5% | 66.6% |  |
| O=C(CSc1nc2ccccc2c(=O)[nH]1)NNC(=O)c1ccccc1Cl | 107% | 109% | 72.6% | 92.4% | 96.3% | 123% | 106% | 110% | 102% |  |
| C/C(=N/O)c1ccc(NC(=O)CSc2nnc(-c3ccc4nc(-c5ccc(Cl)cc5)[nH]c4c3)o2)cc1 | 99.1% | 93.2% | 55.8% | 20.8% | -58.8% (active) | 41% | 11% | 10.5% | -64.4% (active) | -61.5% (active) |
| O=C(N=Nc1c(O)[nH]c2ccc(Br)cc12)c1ccc2nc(-c3ccc(Cl)cc3)[nH]c2c1 | 58.9% | 10.7% | -18% (active) | -27.2% (active) | -91.8% (active) | 10% | 37.3% | -74.8% (active) | -100% (active) | -96.3% (active) |
| Nc1nc2cc(-c3ccc4ncnc(NCc5ccccc5)c4c3)ccc2o1 | 14.1% | 37.2% | -83.9% (active) | 23% | 9.55% (active) | 25.2% | 0.196% (active) | 77.1% | -86.1% (active) | 10.7% |
| Cc1ccc(C(=O)Nc2cc(-c3ccncc3)cc(C(F)(F)F)c2)cc1C#Cc1cnc2cccnn12 | 40.5% | 26.9% | 93.7% | 92.9% | 66.5% | 75.1% | 34.4% | 14.4% | 11.1% |  |
